SARS PLP yeast – inhibitors of SARS-CoV papain-like protease in yeast. S. cerevisiae expressing SARS-CoV PLpro, growth rescue. Potency, µM (top dose mostly 32.9 µM), for inactives: top-dose activity, positive = growth rescue, hits mostly activators. 0.19% of 330,000 active. AID 485353; calls by dose curve; further: potency means the concentration at half of the fitted maximal effect; 0% is about no effect; nearly all actives have a fitted effect of over 55% in size
Shiga inhibitor – Shiga toxin inhibition. 9.2% of 290,000 active. inhibition, % at 38.7 µM. Vero cells, Shiga toxin protein synthesis inhibition reporter. AID 2315; in the data active means inhibition mostly above about 28%, no sharp cut-off; inactive means mostly below about 43%; further: 0% is about no effect
Pf growth 48h – inhibits P. falciparum growth in the first generation, 48 h; P. falciparum luciferase growth in erythrocytes, 48 h; Potency, µM (doses to about 28.7 µM), inactives show at the highest dose activity change, negative = inhibition, most hits filed as inhibitors; AID 504832; 5.9% of 310,000 active; further: potency means the concentration at half of the fitted maximal effect; on the % scale 0 is the no-effect control and ±100 the full control effect
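Growth was read as firefly luciferase luminescence after a 48 h, 37 C, 5% CO2 exposure of compounds to reporter-bearing P. falciparum cultures (0.1% parasitemia, 2% hematocrit final) in Albumax-supplemented RPMI 1640.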
AMA1-RON2 inh – inhibitors of Plasmodium falciparum AMA1-RON2 interaction | AlphaScreen AMA1-biotinylated RON2 peptide binding | Potency, µM (doses to about 58.2 µM), for the others: top-dose activity change, negative = inhibition, hits mostly inhibitors | 0.2% of 360,000 active | AID 720542;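 further: potency means the concentration at half of the fitted maximal effect; 0% = vehicle wells and -100% = peptide control; nearly all actives have a fitted effect of over 45% in size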
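AMA1 (3D7) with his tag at 25 nM final met compounds first, then biotinylated RON2 peptide at 25 nM; detection used donor plus acceptor beads, 10 µg/mL apiece, read by AlphaScreen after 30 min at room temperature.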
Pf growth 96h – P. falciparum growth inhibition at 96 hour, primary screen for plastid delayed-death inhibitors. P. falciparum luciferase reporter growth, 96 h. Potency, µM (series often up to 28.7 µM), inactives show at the top dose activity change, negative = inhibition, usual class: inhibitors. 6.9% of 320,000 active. AID 504834; further: potency means the concentration at half of the fitted maximal effect; on the % scale 0 is the no-effect control and ±100 the full control effect
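Compounds incubated with erythrocytes infected by luciferase-expressing P. falciparum (2% hematocrit, 0.05% parasitemia final) for 96 hours, 37 C in 5% CO2. Growth inhibition scored as decreased luciferase luminescence.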
CHX counter – counter-screen for Shiga toxin inhibitors: cycloheximide protein synthesis inhibition; max response, %; cell reporter, cycloheximide protein synthesis inhibition counterscreen; 12% of 300,000 active; in the data active means max response mostly above about 13%, no sharp cut-off; inactive means mostly below about 14%; further: read at 38.3 µM for the half of the compounds with a filed dose; 0% is about no effect
An asterisk follows results filed as active; i = inactive; ? = inconclusive; nt = no result given; + = active, no number; [ ] = remark or other dose. Sampled rows, rich in hits. Any-hit rate of the full collection: about 19%. Unless noted, the call rests on the fitted dose curve; in most records, active means well fitted curve in the direction sought with a large enough effect; inconclusive means small, poorly fitted or top-dose-only effect, or another doubt; inactive means no such curve, though single readings can be large; an effect the other way counts as inactive or inconclusive.

SMILES | SARS PLP yeast | Shiga inhibitor | Pf growth 48h | AMA1-RON2 inh | Pf growth 96h | CHX counter
CO[C@H](C(=O)[C@@H](O)[C@@H](C)O)C1Cc2cc3cc(O[C@H]4C[C@@H](O[C@H]5C[C@@H](O)[C@H](O)[C@@H](C)O5)[C@@H](O)[C@@H](C)O4)c(C)c(O)c3c(O)c2C(=O)[C@H]1O[C@H]1C[C@@H](O[C@H]2C[C@@H](O[C@H]3C[C@](C)(O)[C@H](O)[C@@H](C)O3)[C@H](O)[C@@H](C)O2)[C@H](O)[C@@H](C)O1 (stereo not given in full) | nt | nt | 0.048µM* | nt | 0.034µM* | nt
CC(C)(C)OC(=O)NCCc1nnc(SCc2ccccc2Cl)o1 | 3% | 8 | ? | -4% | -4%[5.75 µM] | -2
O=C(Nc1ccc2c(c1)OCO2)C1CC(c2ccc(Cl)cc2)=NO1 (stereo not given) | -3% | -6 | 24% | 10% | -20% | -3
CC(C)CN1CCC(=O)N(C(CSc2ccc(Br)cc2)c2ccccc2)CC1 (stereo not given) | nt | 25 | nt | nt | nt | 32
COc1ccc(C(=O)Nc2ccc3ccccc3n2)cc1OC | -3% | nt | 74% | 4% | ? | 29*
CC1CN(CCCCOc2ccc3ccccc3c2)CC(C)O1 (stereo not given) | -27% | 21 | 12% | -5% | 140% | 22*
CC1CCCN(c2nc3ccsc3c(=O)s2)C1 (stereo not given) | -18% | 119* | 77% | 151% | nt | 44*
O=C(Nc1nnc(-c2ccccc2Cl)o1)c1nc2ccccc2s1 | -21% | 22* | 24% | 134% | 33% | 14*
CCN(CC)C(=O)[C@H]1C[C@H](CC(=O)NCCN2CCOCC2)C(=O)N2CCc3c([nH]c4cc(CCC(=O)N(C)C)ccc34)[C@]12C | 2% | nt | nt | 15% | nt | nt
COc1ccc(-c2cnc3nc[nH]c(=O)c3n2)cc1 | -13% | 34 | 45% | 11% | -30% | 8
O=C(N=Nc1c(O)n(Cc2ccccc2)c2ccccc12)c1cc2ccccc2cc1O | 3% | 22 | ? | 8% | -4% | 16*
COc1ccc(OC)c(CN2C(=O)CN(S(C)(=O)=O)CC2(C)C(=O)NC(C)C)c1 (stereo not given) | nt | nt | nt | 10% | nt | nt
N#C/C(=C/c1cc(Br)cs1)C(=O)NCC1CCCO1 (stereo not given) | -8% | -10 | 19% | -5% | 49% | 5
COC(=O)[C@@]12C[C@@H](CC(=O)NCc3cccc(C(F)(F)F)c3)C(=O)N(CCc3ccc(OC)c(OC)c3)C1=CCC(C)(C)C2 | nt | nt | nt | -22% | nt | nt
O=C(Nc1nnc(-c2ccccc2F)s1)C1CCCO1 (stereo not given) | -22% | 64* | 454% | 14% | 2% | 39*
FC(F)(F)c1nc2cc3nc4ccccc4[nH]c3cc2n1 | -2% | 69* | 17% | 7% | 73% | 39*
CCc1c(C)nc(SCC(=O)N2CCCCC2)[nH]c1=O | 0% | -8 | 51% | 0% | 0% | 2
CCOc1ccccc1NC(=O)C(OC(=O)c1cc(C)oc1C)c1ccccc1 (stereo not given) | 3% | 15 | 13µM* | -28% | ? | -1
CCOC(=O)C1=C(C)NC(=O)CC1c1cc(OC)c(OC)cc1Br (stereo not given) | 4% | -5 | 0.47µM* | -10% | ? | -6
Cc1ccc(OCc2nc(-c3ccccc3)no2)c(C)c1 | -3% | 98* | 213% | 107% | 62% | 36*
O=C1C(Cl)=C(NCC2CCCO2)C(=O)N1CCc1ccccc1 (stereo not given) | -2% | 56* | 107% | 16% | 1% | 57*
COc1ccccc1/C=C/C(=O)NNC(=O)c1cccs1 | 1% | 71* | 161% | 86% | 8% | 26*
Cc1ccc(S(=O)(=O)N2CCN(C(=O)COC(=O)CCOc3ccccc3)CC2)c(C)c1 | 1% | nt | -24% | -9% | -8% | nt
Cc1ccc(SCC(=O)NC(C)(C)C)cc1 | nt | 133* | 66% | 1% | nt | 28*
Cc1cc(-c2ccccc2)nc(N(C)NC(=O)c2cccc(C(F)(F)F)c2)c1S(C)(=O)=O | -1% | 8 | nt | -1% | 3.7µM* | -2
SMILES | SARS PLP yeast | Shiga inhibitor | Pf growth 48h | AMA1-RON2 inh | Pf growth 96h | CHX counter
COc1ccc(F)cc1Cn1nc(C(=O)O)c2ccccc2c1=O | 3% | -6 | 23% | -14% | 31% | -1
CN(CC(O)COc1c(F)cc(Br)cc1F)C1CCCCC1 (stereo not given) | -6% | 11 | 9.3µM* | 2% | 36% | -4
CCOC(=O)c1c(-c2ccc(-c3ccccc3)cc2)csc1NC(=O)CCN1CCOCC1 | -88% | -10 | ? | -7%[11.6 µM] | 4.7µM* | -4
O=C(c1ccco1)N1CCN(c2c([N+](=O)[O-])nn(-c3cccc(Cl)c3)[n+]2[O-])CC1 | 10% | 22 | 20% | -7% | ? | 14*
CC1(C(=O)NCc2ccccc2Br)CCN1Cc1ccc2ccccc2c1 (stereo not given) | nt | nt | nt | -6% | nt | nt
OC(COCC(F)(F)C(F)(F)C(F)(F)C(F)F)Cn1c2ccc(Cl)cc2c2cc(Cl)ccc21 (stereo not given) | -94% | -10 | 1µM* | -14% | 0.59µM* | -6
Cc1ccc(Nc2nc3ccccc3n3cnnc23)cc1C | 0% | 31* | nt | -12% | 0% | 37*
CCC(Oc1ccccc1)C(=O)Nc1ccc(C)c(S(=O)(=O)N2CCOCC2)c1 (stereo not given) | -1% | nt | ? | 4% | ? | nt
CC1CN(C(=O)CCNS(=O)(=O)c2ccc(Br)cc2)CC(C)O1 (stereo not given) | 5% | nt | 32% | 0% | 19% | nt
NCc1cc2c3c(c1)CCCN3CCC2 | -1% | -16 | -6% | 17% | 7.4µM* | -9
CC(=O)Nc1cc(Cl)ccc1OS(=O)(=O)c1ccc(C)cc1 | 14% | -10 | 20% | 10% | 279% | -1
O=C(N/N=C/c1ccc(OCC(=O)N2CCCCC2)cc1)c1ccccc1 | -2% | 40 | ? | 2% | ? | 30*
COc1ccccc1C(=O)O/N=C(\N)c1ccccc1Cl | -30% | 119* | 192% | 0% | 5% | 55*
Cc1cc(N2CCC(C)CC2)nc2ccc(N3C(=O)CCC3=O)cc12 | -3% | 14 | 49% | -6% | 24% | 18*
Fc1ccc(CSc2nnc(-c3ccccn3)o2)cc1 | -7% | 41* | 86% | -3% | 40% | 28*
O=[N+]([O-])c1ccc(O)c(/C=N/NC(=S)Nc2ccc(Cl)cc2Cl)c1 | 9% | 28 | 2.1µM* | 21% | 0.83µM* | -2
CCCCNC(=O)c1nnn(-c2ccccc2)c1N | 19% | 49* | 176% | 0% | ? | 27*
Cc1ccc2nc(NC(=O)COC(=O)c3ccc(Br)o3)sc2c1 | 3% | 133* | 19% | -8% | 1.2µM* | 23*
O=C(CSc1ccccc1)Nc1ccc2c(c1)OCCO2 | -2% | 75* | 298% | -2% | 8.3µM* | 40*
Cc1ccc(N2C(=O)c3ccccc3C2=O)nc1 | 6% | -5 | 3%[0.00184 µM] | -7% | -19% | -4
Cc1cc(-c2nc3ccccc3[nH]2)ccc1N | -12% | 144* | 162% | -20% | ? | 24
N=C1C(c2nc3ccccc3[nH]2)=C(O)CN1c1ccccc1 | -15% | 19 | nt | 8% | 4% | 10
COC(=O)c1ccccc1C(=O)N1CCC(CCC(=O)NC2CC2)CC1 | -6% | -4 | -17% | -12% | ? | -2
Cc1ccc(N(Cc2ccco2)C(=O)c2cccc(S(=O)(=O)N(C)C)c2)cc1 | 1% | -2 | ? | -4% | -17% | 8
CC(C)C[C@H](NC(=O)C1CCN(C(=O)[C@H](Cc2ccccc2)NC(=O)OC(C)(C)C)CC1)C(=O)O | 6% | -4 | -12% | -2% | 5% | -1
Nc1cccc2c(=O)[nH]ccc12 | nt | 1 | nt | nt | nt | -3

Screening results from PubChem.
